Source: the supplement of paper PMC6555819

Legend:
Experiment in all cases: PBM binding z-score (relative to random genomic background probes); higher = stronger binding; sequences stand for … in GC…GCGATTGACAGCGTAGAATGAAGG
[1] = system: FXR:RXRa (NR concentration 270 nM, RXRa partner concentration 90 nM)
Method in brief: (§1)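 Probes were double-stranded and carried 34-nt variable regions with direct-repeat seeds, single-nucleotide variants, half-site ablations and random human genomic background sequences, printed on custom Agilent 4×180K protein-binding microarrays. Arrays were incubated 1 h with ligand-free nuclear receptor dimers in PBS pH 7.4, 2% milk, 0.02% Triton X-100, 1 mM DTT, 0.2 mg/mL BSA and 0.4 mg/ml salmon testes DNA. Antibodies against each partner (one per run) detected binding, and scanned fluorescence was regression-normalized. Binding z-scores use the random background probes as reference.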

[2] = system: LXRa:RXRa (NR concentration 270 nM, RXRa partner concentration 90 nM)
Method in brief: as §1

[3] = system: LXRa homodimer (NR concentration 270 nM)
Method in brief: as §1

[4] = system: LXRb:RXRa (NR concentration 270 nM, RXRa partner concentration 90 nM)
Method in brief: as §1

[5] = system: LXRb homodimer (NR concentration 270 nM)
Method in brief: as §1

[6] = system: PPARa:RXRa (NR concentration 270 nM, RXRa partner concentration 90 nM)
Method in brief: as §1

[7] = system: PPARg:RXRa (NR concentration 180 nM, RXRa partner concentration 90 nM)
Method in brief: as §1

[8] = system: PPARg:RXRa 270nM:90nM, anti-RXR (NR concentration 270 nM, RXRa partner concentration 90 nM)
Method in brief: as §1

[9] = system: PPARg:RXRa 30nM:10nM, anti-RXR (NR concentration 30 nM, RXRa partner concentration 10 nM)
Method in brief: as §1

[10] = system: PPARg:RXRa 90nM:30nM, anti-RXR (NR concentration 90 nM, RXRa partner concentration 30 nM)
Method in brief: as §1

Sequence	PBM binding z-score [1]	PBM binding z-score [2]	PBM binding z-score [3]	PBM binding z-score [4]	PBM binding z-score [5]	PBM binding z-score [6]	PBM binding z-score [7]	PBM binding z-score [8]	PBM binding z-score [9]	PBM binding z-score [10]
ATCGAAAGGTCGTGAGCTGAGTATACAGAAAGGC	4.79	3.91	0.0249	3.03	0.117	4.86	3.35	4	1.23	2.6
GCATATAGGTAATACAGGGTGAAAGTCCGATTGT	0.317	0.746	-0.223	0.369	-0.0682	1.92	1.44	1.47	0.819	0.965
TCAGACAGGTGCAGGTAACTCAGGTACGCAGTCG	0.317	0.617	-0.304	0.192	-0.936	0.506	0.493	1.31	2.88	2.35
TAGCCTAGGTCATGCAGGGGCCAGTATAGAAAGC	3.95	3.15	-0.0993	2.24	-0.427	3.56	2.28	2.44	0.917	1.5
CCTTACGGGTCACTCCAGGTTATAGAATCGGAGT	5.18	7.67	1.89	5.43	0.287	4.4	3.31	3.8	1.18	2.56
ATACCAAGGTGATCGTGAGGTGGTTGATACTAAC	0.375	0.57	0.0365	-0.0432	0.00305	0.168	0.411	0.0619	0.226	0.142
CGAACGAGGGCACGAGTTGATAGCAAATGCCGAT	0.992	0.567	-0.547	0.453	-0.624	2.28	2.4	1.99	0.448	1.44
CCTACTGGGCCATTCAGATGTCATTGATCATATG	-0.368	-0.638	-0.391	-0.292	-0.418	0.25	0.6	0.494	0.00113	0.0703
CCGACTGTGGCAAAGGTTACCATACTCAGTACGA	0.857	1.38	0.228	1.73	-0.558	4.03	8.41	7.91	6.78	8.43
GCGACTGGTGCAAAGCAGGTTACCATAAGGTTGG	-0.455	-0.431	-0.586	-0.35	-0.861	0.293	0.344	-0.0216	-0.591	-0.439
AGTCAAAGTTCACTAGGTAACGTACGATTCAGCT	5.6	5.41	3.55	3.27	0.963	4.79	7.47	6.6	3.88	5.98
CATGCAGGGTCAGCTAGGCCAGAGTAGGGACGGC	4.4	2.77	-0.597	2.03	-0.151	4.36	2.66	3.1	0.694	1.84
